This is an account of results in the OligoGym collection.

Targets include FRRS1; FRMD4B; FTL; FYTTD1; FXN; FXR1; FZD1; FZR1; GALE; GH2; GLCE; GLIPR2; GLI3; GLA.
Test in all cases: pooled miR-30 sensor sort-seq; sequence = guide strand
Common to all, as to conditions: shRNA
Further: reference of the scale not given here.

With TGACAAAGTAACTTCAATCTGA, the sensor-assay potency score (higher = more potent) in the test with FRRS1 came out at 0.192.

Consider TAAACTGCCATTACTTGCCATG, for which, in the test with FRMD4B, the sensor-assay potency score (higher = more potent) was -1.04.

For TTTGCATCTTCAGGAGACGCTC, the sensor-assay potency score (higher = more potent) in the test with FTL was -0.792.

Consider TTGTCATCTAATTTGAACGCAG, for which the sensor-assay potency score (higher = more potent) with FRMD4B is -0.725.

As to ATGAAGATCCAAAAGGGCCTGG, the sensor-assay potency score (higher = more potent) with FTL is -0.154.

For TACCCCACTCATCTTCAGCTGG, in the test with FTL, the sensor-assay potency score (higher = more potent) is -0.815.

On to TTGCATCTTCAGGAGACGCTCG, for which, in the test with FTL, the sensor-assay potency score (higher = more potent) is -0.127.

AAGAACACTGCATAACACCGTC yielded a sensor-assay potency score (higher = more potent) in the test with FRRS1 of -0.249.

Regarding TAAGCTTCACTTCCTCATCTAG, the sensor-assay potency score (higher = more potent) in the test with FTL is -0.516.

In the case of TTCCAGAGCCACATCATCGCGG, in the test with FTL, the sensor-assay potency score (higher = more potent) was -0.592.

In the test with FRRS1, TATGCTAACAGTAGTCATCCAT registered a sensor-assay potency score (higher = more potent) of 0.0935.

Turning to ATCTAGGAAGTGAGTCTCCAGG, the sensor-assay potency score (higher = more potent) with FTL was -1.73.

TTTTTCTCCAGGGCCATGGCAG had a sensor-assay potency score (higher = more potent) in the test with FTL of -1.05.

TTCAGGAGACGCTCGTAGCCCT yielded a sensor-assay potency score (higher = more potent) with FTL of -0.927.

In the test with FRRS1, TTCAACTCCAGAACAACCTCAG returned a sensor-assay potency score (higher = more potent) of 0.767.

Take TTGATAAGCTTCACTTCCTCAT: the sensor-assay potency score (higher = more potent) with FTL is -0.312.

Consider TTATTTTTTCTGCTTAGCTGGC, for which, in the test with FYTTD1, the sensor-assay potency score (higher = more potent) is -0.29.

As for TTCTGTATTCAACTGGGCCTGC, in the test with FYTTD1, the sensor-assay potency score (higher = more potent) is -0.211.

Sequence TAGTCTTTCATAGGTGGTCTCA had a sensor-assay potency score (higher = more potent) in the test with FXN of -0.873.

In turn, TTTAATTTATTTCCACTCCTGG returned a sensor-assay potency score (higher = more potent) in the test with FYTTD1 of -0.341.

Take TGCTACTACATCGTCTAGCAGT: in the test with FYTTD1, the sensor-assay potency score (higher = more potent) is -0.935.

As for TTCATTTCTGGACATAAGCATC, the sensor-assay potency score (higher = more potent) in the test with FXR1 was -1.34.

The sequence TTATTTTCAAAAACAACTGTAA came in with a sensor-assay potency score (higher = more potent) with FXR1 of -0.406.

TTAAAAATGAAGGTACAGCAGT: the sensor-assay potency score (higher = more potent) in the test with FYTTD1 was -0.441.

In turn, TTGGTTTTTAAGGCTTTAGTGA yielded a sensor-assay potency score (higher = more potent) with FXN of -0.944.

TAAGCATCAACTTCGTACGAAT had a sensor-assay potency score (higher = more potent) in the test with FXR1 of -0.962.

TTGCTGTTGGTGAGCCTCGTGT: the sensor-assay potency score (higher = more potent) with FZD1 was -1.11.

Turning to TTGCTCTTGAATATACCTCTAC, in the test with FXR1, the sensor-assay potency score (higher = more potent) was -0.669.

The sequence TATACCTCTACTTCATCTCCTT yielded a sensor-assay potency score (higher = more potent) in the test with FXR1 of 0.473.

Take TATTCTTGTCACTTAGAGGTGG: in the test with FYTTD1, the sensor-assay potency score (higher = more potent) was 0.0654.

As for TACTTAATCATGAAGACCGTGA, the sensor-assay potency score (higher = more potent) in the test with FZD1 is -0.126.

Sequence TTTTGACATTCCAAATCTGGTT had a sensor-assay potency score (higher = more potent) in the test with FXN of -0.929.

In the case of TTGAGCACAGAACTGATGGAGG, the sensor-assay potency score (higher = more potent) in the test with FXR1 is -0.647.

In the case of TGTCTCGATCATCTTCTCCTGC, in the test with FXR1, the sensor-assay potency score (higher = more potent) was determined as 0.196.

Regarding TTTCTTGAATAACTTTGCCATT, the sensor-assay potency score (higher = more potent) with FXR1 was -1.55.

TTAAAAATCAGAACTTGGGGGC: the sensor-assay potency score (higher = more potent) in the test with FXN amounted to 0.521.

Take TGTCATTACACACCACTCGGTC: the sensor-assay potency score (higher = more potent) with FZD1 was -0.427.

TTGAGGGTCTTGCCGGACCAGA came in with a sensor-assay potency score (higher = more potent) with FZD1 of -1.52.

With TTCAATCACATCTTTTGCCATT, the sensor-assay potency score (higher = more potent) with FXR1 is -1.45.

In the test with FZD1, TACAGCACGCTGAAGACGCCAA gave a sensor-assay potency score (higher = more potent) of -0.38.

Turning to TATTAATCTTTTCTTCTCCTGG, in the test with FXR1, the sensor-assay potency score (higher = more potent) was -0.0994.

The sequence ATGAAGACCGTGAAGTCCGGGC returned a sensor-assay potency score (higher = more potent) with FZD1 of -0.0414.

In the case of TTTGACATTCCAAATCTGGTTG, the sensor-assay potency score (higher = more potent) with FXN is -0.256.

Regarding TTGTTTGGCGTCTGCTTGTTGA, the sensor-assay potency score (higher = more potent) with FXN is -0.937.

In the test with FYTTD1, TAGCTGGCTAGGTCTCTTGAGA returned a sensor-assay potency score (higher = more potent) of -1.72.

In the test with FZD1, TTCACTAGAGGGTAGAACTGGT came in with a sensor-assay potency score (higher = more potent) of 0.461.

TAGGTCTCTTGAGAACTGCTAC: the sensor-assay potency score (higher = more potent) in the test with FYTTD1 is -0.309.

Take TTTCATAGGTGGTCTCATCTAG: the sensor-assay potency score (higher = more potent) in the test with FXN was -0.00192.

In turn, TTGTATGTGAGAGTGGCTCTTT registered a sensor-assay potency score (higher = more potent) with FYTTD1 of -0.0403.

As to TAGTCTTGGAAAATTCTGCTTC, the sensor-assay potency score (higher = more potent) in the test with FYTTD1 was 0.266.

In turn, TAGAACTTCCTCCAGGAGTTGA returned a sensor-assay potency score (higher = more potent) in the test with FZD1 of -0.794.

On to ATAACGCTTAGGTCCACTGGAT, for which, in the test with FXN, the sensor-assay potency score (higher = more potent) was -1.03.

Take TTCTCTTTGCTACTACATCGTC: the sensor-assay potency score (higher = more potent) in the test with FYTTD1 was -0.513.

In turn, TAACGCTTAGGTCCACTGGATG had a sensor-assay potency score (higher = more potent) in the test with FXN of -1.46.

TACTACATCGTCTAGCAGTTGT came in with a sensor-assay potency score (higher = more potent) with FYTTD1 of 0.276.

With TATTTTATAACACAGTAGGTGT, the sensor-assay potency score (higher = more potent) with FXR1 was -0.648.

Take TTTGTCGAACGGGTTTTGCTAA: in the test with FZR1, the sensor-assay potency score (higher = more potent) is -0.856.

Turning to ATCCTCACACATCCTGTCCAGC, the sensor-assay potency score (higher = more potent) with GALE was -0.56.

The sequence TACTTTGGAAAGCTCTTTCAGA gave a sensor-assay potency score (higher = more potent) with GALE of -0.275.

For TAGACGTTGCTGTCCGAGGCGC, the sensor-assay potency score (higher = more potent) in the test with GH2 is -0.468.

With TATGCCAGCTGGTACAGGCGAC, in the test with GH2, the sensor-assay potency score (higher = more potent) was -1.2.

In the test with GLCE, TAAAAAGTTGAACACAGTCTGC showed a sensor-assay potency score (higher = more potent) of -0.82.

On to TAACATATGGTATATAACCCAC, for which the sensor-assay potency score (higher = more potent) with GLCE was -0.994.

Turning to TTCTTGCAGAGCTTCAGTGGGG, in the test with GLIPR2, the sensor-assay potency score (higher = more potent) is -0.474.

Turning to TTTCGTGTCTTGCTGACTGAAG, the sensor-assay potency score (higher = more potent) in the test with GLI3 was -0.362.

As to TTCTTGATTTCACTGTACCATC, in the test with GLIPR2, the sensor-assay potency score (higher = more potent) was -1.16.

In the test with GLIPR2, ATCTTCTTGGTGTTCTTCCATA displayed a sensor-assay potency score (higher = more potent) of -1.63.

TCAAACTTGACCTTCATCCAGA registered a sensor-assay potency score (higher = more potent) with GLCE of -0.0575.

With TTTGTTAACAGATAGGCCCTGA, the sensor-assay potency score (higher = more potent) in the test with GLCE was found to be 0.615.

For TCATTGACAACATTCCCCGCTG, the sensor-assay potency score (higher = more potent) with GLIPR2 was -0.0819.

Take TATCTGGCCACCACAAAGGAGG: the sensor-assay potency score (higher = more potent) in the test with GLIPR2 was -1.73.

TACCATACTGTTATCATCGAGT registered a sensor-assay potency score (higher = more potent) in the test with GLCE of 0.0428.

As for TTTCCTGTCTGATCATAGGATG, the sensor-assay potency score (higher = more potent) with GLIPR2 was -0.835.

Regarding TTGATCTTGGACCTCTTGTTGT, in the test with GLI3, the sensor-assay potency score (higher = more potent) was -0.765.

The sequence TTACTAGCCAATCACTAGCAGC displayed a sensor-assay potency score (higher = more potent) with GLCE of -1.01.

Turning to TATAGTTCTTGATTTCACTGTA, the sensor-assay potency score (higher = more potent) in the test with GLIPR2 is 0.562.

For the sequence TAGACATGAATAAAGGAGCAGC, the sensor-assay potency score (higher = more potent) with GLA was -0.359.

Turning to TGCTTGAGGATCCTCGTGCTGG, the sensor-assay potency score (higher = more potent) in the test with GLIPR2 is -0.832.

TTGTGTCACTGAGCTGTCCTGA showed a sensor-assay potency score (higher = more potent) with GLI3 of -0.401.

With TTGCATATAGTATTTGATCTAA, the sensor-assay potency score (higher = more potent) with GLCE is -0.789.

In turn, TTATAGTTCTTGATTTCACTGT came in with a sensor-assay potency score (higher = more potent) with GLIPR2 of 0.709.

For the sequence TTACCTTTTGCAATCAACCTAA, the sensor-assay potency score (higher = more potent) with GLCE turned out to be 0.22.

For the sequence TATACTACCTCCATCGGTCAGA, the sensor-assay potency score (higher = more potent) in the test with GLI3 is -0.385.

In the test with GLA, TGTCACAGTAACAACCATCAAA returned a sensor-assay potency score (higher = more potent) of -0.951.

On to ATAGTTCTTGATTTCACTGTAC, for which the sensor-assay potency score (higher = more potent) in the test with GLIPR2 came out at 0.205.

In the test with GLA, TTAACCTTGAAGTCCATTCATA had a sensor-assay potency score (higher = more potent) of -0.885.

Regarding TTGTCGGCTTAGGATCTGCTGA, the sensor-assay potency score (higher = more potent) with GLI3 is -0.967.

With TTATGTGACTTCTTAACCTTGA, in the test with GLA, the sensor-assay potency score (higher = more potent) is 0.747.

TAAAAGGTCAAACTTGACCTTC: the sensor-assay potency score (higher = more potent) with GLCE is -0.602.

Turning to TTTTTCTTTTCAGTGGTCGTGG, in the test with GLI3, the sensor-assay potency score (higher = more potent) was 0.0526.
